# Measurements published in PubChem BioAssay (NCATS).
# Values joined by “and” are separate entries in the source; they are usually repeats but may differ in a detail not shown here. Equal values may be shown once. Values without a mark were called inactive. Results filed as inconclusive are left out. Some structures have more than one record in an assay (separate samples or runs), and their calls can disagree. Active and inactive are the calls of the source. Unless noted, calls follow the shape of the dose curve; as a rule, active = well fitted activation curve with a large enough effect; inconclusive = small, poorly fitted or top-dose-only effect; inactive = flat fitted curve, though single readings scatter.
# System: not listed separately
# Assay: qHTS assay to identify small molecules that stimulate interleukin-8 (IL-8) secretion (AID 651758; active = well fitted activation curve with a large enough effect in the signal ratio; the % refers to the signal ratio; also: potency is read from the fitted curve at half-maximal effect; as to activation: 0% is about no effect)
# Conditions: HTRF ratio (665/615); series mostly up to 92.2 µM
# Text: National Center for Advancing Translational Sciences [NCATS]
# NIH Chemical Genomics Center [NCGC]
# National Institutes of Environmental Health Sciences [NIEHS]
# National Toxicology Program [NTP]
# Interleukin-8 is a 8 kDa chemokine produced by macrophages and other cells like epithelial cells that is often associated with inflammation. Interleukin-8 secretion is a key parameter in localized inflammation. There is a growing concern for some of environmental chemicals which may contribute the increasing the incidence of inflammation. A homogeneous IL-8 assay using Time Resolved fluorescence (HTRF) technology based on Time Resolved Fluorescent Resonance Energy Transfer (TR-FRET) allows to measure IL-8 secreted from the cells in a 1536-well plate format.
# THP-1 cells were dispensed at 2000 cells/5ul/well in 1536-well white solid plates. After addition of 23 nl of compound, positive controls and DMSO only, the assay plates were incubated at 37 C for 16 hrs, followed by addition of 5 uL of mixture of cryptate labeled and XL665 labeled anti-IL-8 antibodies. After the assay plates were incubated at room temperature for 1-3 hrs, the plates were measured by an EnVision plate reader.
row,SMILES,Potency
1,C#C[C@]1(O)CC[C@H]2[C@@H]3CCc4cc(O)ccc4[C@H]3CC[C@@]21C,75 µM (active)
2,S=c1[nH]c2ccccc2s1,inactive
3,O=C1CN(/N=C/c2ccc([N+](=O)[O-])o2)C(=O)N1,inactive
4,CCCOC(=O)c1ccc(O)cc1,inactive

# System: not listed separately
# Assay: qHTS assay for environmental chemicals that activate the Aryl hydrocarbon Receptor (AhR) signaling pathway (AID 651777); also: nearly all actives have a fitted effect of over 15% in size; also: potency is read from the fitted curve at half-maximal effect; as to activation: % of control where 0% means no effect
# Conditions: 1A2-DRE human hepatoma cells, luciferase, 24 h; activation: hits give high values
# In short: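 Reporter gene assay: hepatoma cells with DRE/CYP1A2-luciferase, 24 hr compound incubation at 37 C, 5% CO2, luminescence after One-Glo (30 min, RT).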
SMILES,activation,Potency
O=C(O)c1cc(O)c(O)c(O)c1,-0.689%,–
CN(C)c1ccc(N=NS(=O)(=O)O)cc1,10.4%,70.8 µM (active)
COc1cc(CNC(=O)CCCC/C=C/C(C)C)ccc1O,-0.69% and 1.8%,–
O=C(O)c1ccccc1Nc1cccc(C(F)(F)F)c1,0.429%,–
Nc1ccc([N+](=O)[O-])cc1O,7.01%,–
NCCO,-0.695%,–
Nc1ccc(O)c([N+](=O)[O-])c1,4.17% and 0.649%,–
CC1(C)S[C@@H]2[C@H](NC(=O)[C@H](N)c3ccccc3)C(=O)N2[C@H]1C(=O)O,0.371%,–
O=C(O)[C@H](O)[C@@H](O)[C@H](O)[C@H](O)CO,-0.169%,–
CN1[C@@H]2CC[C@H]1CC(OC(=O)C(CO)c1ccccc1)C2 (some centres not stated),-1.81%,–
Nc1ccc(O)c(C(=O)O)c1,0.023% and -1.58%,–
Nc1nc2ccc([N+](=O)[O-])cc2s1,8.89%,–
C#C[C@]1(O)CC[C@H]2[C@@H]3CCc4cc(O)ccc4[C@H]3CC[C@@]21C,-0.528% and -0.741%,–
c1cnc2c(c1)ccc1cccnc12,2.54%,–
c1ccc2sc(SSc3nc4ccccc4s3)nc2c1,-0.44% and 3.22%,–
N=C1N=C(N)c2cc3ccccc3cc21,12.9%,–
CCCCCCCCCCCCCCCCCC(=O)O,0.0234% and 0.947% and 1.53%,–
CC(C)NCC(O)COc1cccc2ccccc12 (configuration not stated),1.27% and 9.4%,–
O=c1cc(-c2ccccc2)oc2ccccc12,–,50.1 µM (active) and 44.7 µM (active)
Nc1cc(-c2ccncc2)c[nH]c1=O,-0.684%,–
C=CCCCCCCCCC(=O)O,1.9%,–
CN1CCC[C@H]1c1cccnc1,0.841% and 0.227%,–
CN(C)CCC(c1ccc(Cl)cc1)c1ccccn1 (configuration not stated),-0.109%,–
O=C1CN(/N=C/c2ccc([N+](=O)[O-])o2)C(=O)N1,4.15%,–
CCCOC(=O)c1ccc(O)cc1,3.41% and 2.32%,–
O=C(Nc1ccccc1)c1cc([N+](=O)[O-])ccc1Cl,–,14.1 µM (active)

# Target: Peroxisome proliferator-activated receptor alpha (Homo sapiens) (UniProt Q07869)
# Assay: qHTS assay for small molecule agonists of the peroxisome proliferator-activated receptor alpha (PPARalpha) signaling pathway (AID 651778); also: % of control where 0% means no effect
# Conditions: PathHunter PPARalpha complementation, chemiluminescence, 6 h; hits give high values
# In short: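 Cells plated at 2,000/well and held overnight at 37 C, 5% CO2, then compound added by pin tool for 6 hr; after PathHunter detection reagent and 60 min at room temperature, chemiluminescence from enzyme complementation was read.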
# Sequence of Peroxisome proliferator-activated receptor alpha (Homo sapiens) (Q07869 whole entry, looked up): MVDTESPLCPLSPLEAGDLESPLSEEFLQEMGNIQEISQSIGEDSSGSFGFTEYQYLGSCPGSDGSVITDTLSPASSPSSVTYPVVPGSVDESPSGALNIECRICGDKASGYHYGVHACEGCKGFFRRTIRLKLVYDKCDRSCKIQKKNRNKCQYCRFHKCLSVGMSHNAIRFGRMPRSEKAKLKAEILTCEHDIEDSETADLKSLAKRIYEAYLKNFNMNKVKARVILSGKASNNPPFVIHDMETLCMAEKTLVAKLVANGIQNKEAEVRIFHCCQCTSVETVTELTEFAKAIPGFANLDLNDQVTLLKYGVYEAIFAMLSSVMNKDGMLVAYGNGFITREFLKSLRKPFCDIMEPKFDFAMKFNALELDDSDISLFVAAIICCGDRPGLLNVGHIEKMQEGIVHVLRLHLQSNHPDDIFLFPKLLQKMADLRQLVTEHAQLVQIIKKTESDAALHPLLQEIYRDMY
row,SMILES,max response
1,O=C(O)c1cc(O)c(O)c(O)c1,-13%
2,CN(C)c1ccc(N=NS(=O)(=O)O)cc1,-7.89% and -1.86%
3,CN(C)c1ccc(C(=C2C=CC(=[N+](C)C)C=C2)c2ccccc2)cc1,-10.3%
4,COc1cc(CNC(=O)CCCC/C=C/C(C)C)ccc1O,-1.35% and 5.82%
5,Nc1ccc([N+](=O)[O-])cc1O,-5.57% and -3.71%
6,NCCO,-2.8%
7,Nc1ccc(O)c([N+](=O)[O-])c1,-1.01% and 0.176%
8,CC1(C)S[C@@H]2[C@H](NC(=O)[C@H](N)c3ccccc3)C(=O)N2[C@H]1C(=O)O,-1.69%
9,O=C(O)/C=C\C(=O)O,-3.33%
10,O=C(O)[C@H](O)[C@@H](O)[C@H](O)[C@H](O)CO,-0.488%
11,Nc1ccc(O)c(C(=O)O)c1,-9.31% and -0.252%
12,Nc1nc2ccc([N+](=O)[O-])cc2s1,-11%
13,C#C[C@]1(O)CC[C@H]2[C@@H]3CCc4cc(O)ccc4[C@H]3CC[C@@]21C,-1.9% and -2.24%
14,S=c1[nH]c2ccccc2s1,-10.8% and -7.19%
15,c1cnc2c(c1)ccc1cccnc12,-3.72%
16,c1ccc2sc(SSc3nc4ccccc4s3)nc2c1,-2.43% and -7.65%

row,SMILES,max response
1,CCCCCCCCCCCCCCCC(=O)OC(C)C,0.689%
2,N=C1N=C(N)c2cc3ccccc3cc21,-3.58%
3,O=C(OCc1ccccc1)c1ccccc1,-1.34%
4,CCCCCCCCCCCCCCCCCC(=O)O,3.29% and 5.21% and -0.146%
5,CC(C)NCC(O)COc1cccc2ccccc12 (configuration not stated),-1.25% and -0.701%
6,O=c1cc(-c2ccccc2)oc2ccccc12,0.229% and -0.923%
7,Nc1cc(-c2ccncc2)c[nH]c1=O,-1.14%
8,C=CCCCCCCCCC(=O)O,3.91%
9,CN1CCC[C@H]1c1cccnc1,-3.15% and -0.899%
10,CN(C)CCC(c1ccc(Cl)cc1)c1ccccn1 (configuration not stated),-7.82%
11,COc1cc(/C=C/C(=O)CC(=O)/C=C/c2ccc(O)c(OC)c2)ccc1O,-5.38%
12,O=C1CN(/N=C/c2ccc([N+](=O)[O-])o2)C(=O)N1,-1.28%
13,Oc1ccccc1O,-0.837%
14,CCCOC(=O)c1ccc(O)cc1,0.116% and 2.06% and -4.76%
15,O=C(Nc1ccccc1)c1cc([N+](=O)[O-])ccc1Cl,0.605%
